This is an account of results in PubChem BioAssay AID2254 (The Scripps Research Institute Molecular Screening Center, 2010).

The test is described as follows: human RBBP9 inhibitor potency, late-stage follow-up, biochemical, gel-based ABPP, IC50 (AID 2254). The note with it: fluorophosphonate probe labeling of RBBP9.

A number with no mark means an inactive call. No rule for the calls is given here.

The IC50 is the point on the concentration scale where inhibition reaches its midpoint. In the case of `C/C(=N\OC(=O)c1ccc(Cl)cc1)c1nccs1`, the IC50 was greater than 100 µM.

As for `C/C(=N\OC(=O)c1ccc(F)cc1)c1nccs1`, the IC50 is greater than 100 µM.

Take `CC1=CC(=NOC(=O)/C=C/c2ccccc2)C=C(C)C1=O`: the IC50 was greater than 100 µM.

In the case of `C/C(=N\OC(=O)c1ccccc1)c1nccs1`, the IC50 is greater than 100 µM.

On to `C/C(=N\OC(=O)C1CCCCC1)c1nccs1`, for which the IC50 is greater than 100 µM.

Take `COc1ccc(C(=O)O/N=C(\C)c2nccs2)cc1`: the IC50 was greater than 100 µM.

Consider `COc1ccc(C(=O)ON=C2C=C(C)C(=O)C(C)=C2)cc1`, for which the IC50 is greater than 100 µM.
